From PubChem BioAssay (Tox21)
Several values for one entry are separate records, joined by “and”; a condition that tells them apart may be missing. Equal entries are not always repeated. Inconclusive results are not listed. Where a call stands in place of a potency, no number is given. Some compounds were tested as several samples or in several runs, with calls that do not always agree. Activity calls are given as the source filed them. Calls follow the shape of the dose curve; as a rule, active = well fitted activation curve with a large enough effect in the repeat runs; inconclusive = weak or mixed curves; inactive = flat fitted curve, though single readings scatter.
Potency is read from the fitted curve at half-maximal effect.

Experiment: A CellTox Green Cytotoxicity Assay to monitor cytotoxicity in HEK293 cells - 32 hour (AID 1224881); also: nearly all actives have a fitted effect of over 40% in size
Settings: CellTox Green fluorescence; series mostly up to 76.8 µM; cytotoxicity increase: at the top concentration
Source text: National Center for Advancing Translational Sciences [NCATS]
NIH Chemical Genomics Center [NCGC]
U.S. Environmental Protection Agency [EPA]
National Institutes of Environmental Health Sciences [NIEHS]
National Toxicology Program [NTP]
Cell-based models are critical for drug discovery. Determining the natural cytotoxic effects resulting from test compounds is an essential research activity. A CellTox Green Cytotoxicity Assay to monitor cytotoxicity in real time of continues cell culture during 40 hours of the compound treatment was used to screen Tox21 10K library compounds in Hek293 cells. CellTox Green Cytotoxicity Assay is a nonlytic, homogeneous, biofluorescent method to measure cytotoxicity in cell culture after experimental manipulation. The assay system uses a proprietary asymmetric cyanine dye that is excluded from viable cells but preferentially stains the dead cell's DNA. […] Viable cells produce no appreciable increases in fluorescence. Therefore, the fluorescence signal produced by the binding interaction with dead cell DNA is proportional to cytotoxicity.
The mixture of Hek293 cell suspension and reagents were dispensed at 600cells/6 ul/well in 1536-well tissue culture treated black solid bottom plates using a Multidrop dispenser. After the assay plates were incubated at a 37 C/5% CO2 incubator for 5 hours, 23 nL of compounds dissolved in DMSO, positive and negative controls was transferred to the assay plate by a pintool work station. The plates were incubated at 37 C for 40 hours. The fluorescence intensity were measured at 0h, 8h, 16h, 24h, 32h and 40h time points using ViewLux plate reader during compound treatment.
For `O=C(O)c1ccccc1C(c1ccc(O)cc1)c1ccc(O)cc1`, the Potency was “inactive”.
For `CC1=CCC2CC1C2(C)C` (stereo not given), the Potency was “inactive”.
With `CN(C)CCC(c1ccc(Cl)cc1)c1ccccn1` (stereo not given) the Potency was “inactive”.
With `CCCCCCCCCC` the Potency was “inactive”.
With `CCC(O)OC(O)CC` (stereo not given) the Potency was “inactive”.
In the case of `C/C=C1/CC2C=CC1C2` (stereo not given), the Potency is reported as “inactive”.
With `COc1ccc(Nc2ccccc2)c(C)c1` the “cytotoxicity increase” value was -0.644% (inactive).
For `CC[C@H](C)C(=O)O[C@H]1C[C@@H](C)C=C2C=C[C@H](C)[C@H](CC[C@@H]3C[C@@H](O)CC(=O)O3)[C@H]21`, the “cytotoxicity increase” value was 3% (inactive).
For `CCCCN(CCCC)CCCC`, the Potency was “inactive”.
For `CC1=CC(=O)NS(=O)(=O)O1`, the Potency was “inactive”.
With `COc1ccc(Cl)cc1C(=O)NCCc1ccc(S(=O)(=O)NC(=O)NC2CCCCC2)cc1` the Potency was “inactive”.
With `CC1CCC(C(C)C)C(O)C1` (stereo not given) the Potency was “inactive”.
With `C=C(C)C(=O)Nc1ccc(Cl)c(Cl)c1` the Potency was “inactive”.
For `CN(C)CCC(c1ccccc1)c1ccccn1` (stereo not given), the Potency was “inactive”.
For `C=C(C)C(=O)OCCOCCOCCOC(=O)C(=C)C`, the Potency was “inactive”.
With `CCCCC(CC)COC(=O)C(C#N)=C(c1ccccc1)c1ccccc1` (stereo not given) the Potency was “inactive”.
For `CCCCCCCCCCCCc1ccccc1`, the Potency was “inactive”.
With `O=[N+]([O-])c1ccc(/C=C/c2ccc([N+](=O)[O-])cc2S(=O)(=O)O)c(S(=O)(=O)O)c1` the Potency was “inactive”.
In the case of `OCc1cccnc1`, the Potency is reported as “inactive”.
For `C=CCOC(=O)c1ccccc1C(=O)OCC=C`, the Potency was “inactive”.
In the case of `CCCCCCOCCO`, the Potency is reported as “inactive”.
In the case of `CN(C)CCCN`, the Potency is reported as “inactive”.
With `CCCCCCCCCCCCCCO` the Potency was “inactive”.
With `C#CCN(C)Cc1ccccc1` the Potency was “inactive”.
With `CCCCCC1=CCCC1=O` the Potency was “inactive”.
In the case of `O=c1[nH]c(=O)n([C@H]2C[C@H](O)[C@@H](CO)O2)cc1Br`, the Potency is reported as “inactive”.
In the case of `O=C(OCCOCCOC(=O)c1ccccc1)c1ccccc1`, the Potency is reported as “inactive”.
With `CCCC(C)=O` the Potency was “inactive”.
With `C=C(C)C(=O)O[C@H]1C[C@@H]2CC[C@@]1(C)C2(C)C` the Potency was 10.9 µM (active) and inactive.
With `C[C@H]1C[C@@H]2[C@H]([C@@H](O)C[C@@]3(C)[C@H]2CC[C@]3(O)C(=O)CO)[C@@]2(C)C=CC(=O)C=C12` the Potency was “inactive”.
For `CC(=O)CC(=O)Nc1ccccc1`, the Potency was “inactive”.
In the case of `CC(=O)Nc1cccc(O)c1`, the Potency is reported as “inactive”.
With `CC(C)(N)CO` the Potency was “inactive”.
In the case of `O=C(Oc1ccccc1)c1ccccc1`, the Potency is reported as “inactive”.
With `C#C[C@]1(O)CC[C@H]2[C@@H]3CCC4=CC(=O)CC[C@@H]4[C@H]3CC[C@@]21C` the Potency was “inactive”.
In the case of `CCCCC(CC)COC(=O)CCCCC(=O)OCC(CC)CCCC` (stereo not given), the Potency is reported as “inactive”.
In the case of `CCCCCCCCC/C=C/CC1CC(=O)OC1=O` (stereo not given), the Potency is reported as “inactive”.
With `Cc1ccc(N(C)C)cc1` the Potency was “inactive”.
In the case of `CN(C)CCOCCN(C)C`, the Potency is reported as “inactive and 49 µM (active)”.
For `CCc1cccc(C)c1N`, the Potency was “inactive”.
